Data from PubChem BioAssay (NCI).
About 83,000 compounds went through this panel and 20% of them were active in at least one assay; those are over-represented in the sample as a whole.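 Plates (96-well) were seeded with cells, treated with compound at one concentration, and incubated for 48 hours before percent growth was determined.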 Values without a mark were called inactive. The source made the active and inactive calls. How the source made its calls: active means growth percent below 10; inactive means the rest.

What follows are molecules tested on SK-MEL-2 melanoma (assay: NCI-60 one-dose screen, 48 h (100 = growth as untreated, 0 = no growth, -100 = all killed)). Settings: 10 µM unless noted.
O=S(=O)(NCCCNc1nccc(-n2ccc3cccnc32)n1)c1cccc(C(F)(F)F)c1 showed a growth of 107%. CC(C)(C)n1cc(-c2ccnc(NCCNS(=O)(=O)c3ccc(F)cc3)c2)c(-c2cccc(O)c2)n1 gave a growth of 66.5%. Work on Cc1ccc(-c2cc3nc(C(Cl)Cl)nc(-c4ccccc4C)n3n2)cc1 yielded a growth of 94.5%. Work on O=C(NNC(=O)N1c2ccccc2C=Cc2ccccc21)c1ccc2ccccc2c1 yielded a growth of 98.5%. CN(C[C@H]1Cc2c(cccc2N2CCN(Cc3ccccn3)CC2)CN1)[C@H]1CCCc2cccnc21 gave a growth of 73.2%. In the case of CCCCCCCCC(C)OC(=O)c1nn(C(C)=O)c2ccccc12 (stereo not drawn), the growth is reported as 97.7%. With OC(c1cc2cc(Br)ccc2c2cc(Br)ccc12)C1CCCCN1 (stereo not drawn) the growth was -73.5% (active). For O=C(NS(=O)(=O)c1ccc2ccccc2c1)n1cc(-c2ccncc2)c(-c2ccc(Cl)c(O)c2)n1, the growth was -2.83% (active). Work on Cc1cc(N)n(S(=O)(=O)c2oc(-c3ccccc3)nc2C#N)n1 yielded a growth of 89.7%. Work on O=[N+]([O-])c1ccc(C(c2ccccc2)c2ccccc2)cc1 yielded a growth of 110%. CN(C)c1oc(C2OC2c2ccccc2)nc1C#N (stereo not drawn) gave a growth of 99.4%. Molecule Cc1ccc(S(=O)(=O)NC(=O)n2cc(-c3ccncc3)c(-c3ccc(Cl)c(O)c3)n2)cc1 has a growth of 90.9%. Work on CN(CCCCN(C[C@H]1Cc2ncccc2CN1)[C@H]1CCCc2cccnc21)C1CCC(F)(F)CC1 yielded a growth of 94.6%. With Cc1cc(C2(c3cc(C)c(O)cc3C)OS(=O)(=O)c3ccccc32)c(C)cc1O the growth was 111%. CC1CN(c2oc(-c3ccccc3)nc2C#N)CC(C)O1 (stereo not drawn) gave a growth of 102%. Work on NC(=O)CCCN1C/C(=C\c2ccccc2)C(=O)c2ccccc21 yielded a growth of 90.4%. Cc1ccc(S(=O)(=O)NCCCNc2cc(-c3cn(C(C)(C)C)nc3-c3cccc(O)c3)ccn2)cc1 gave a growth of 70.4%. Cc1nc2ncccc2nc1Nc1ccc(S(=O)(=O)Nc2ccccn2)cc1 showed a growth of 104%. COc1ccc(NC(=O)c2c(Nc3ccc(OC)cc3OC)n[nH]c2N)c(OC)c1 showed a growth of 102%. In the case of CCOC(=O)c1cn2c3c(cc(C)cc3c1=O)C(=O)/C(=C/c1ccccc1)C2, the growth is reported as 95.5%. N=c1ccc2nc3ccc(N)cc3sc-2c1 gave a growth of 50.9%. CC12CCC3C4(C)COC(c5ccccc5Cl)OC4CCC3(C)C1CC(C1=CCOC1=O)O2 (stereo not drawn) showed a growth of 77.4%. C=C1CCC2C(C)(CO)C(O)CCC2(C)C1CC(NCc1ccccc1)C1=CCOC1=O (stereo not drawn) gave a growth of 101%. c1cc(C2=N[C@@H]3c4ccccc4C[C@@H]3O2)nc(C2=N[C@@H]3c4ccccc4C[C@@H]3O2)c1 showed a growth of 103%. COC1=C(OC)C(=O)C(CCCCCCCCCC[P+](c2ccccc2)(c2ccccc2)c2ccccc2)=C(C)C1=O was tested, and the growth was -42.7% (active). With COc1ccc(-c2cc(-c3ccccc3)nc(SCCCC(=O)NO)n2)cc1OC the growth was -1.51% (active). N=C(N)c1ccc(-c2cc(Cl)cc(Cl)c2)cn1 gave a growth of 101%. Nc1cccc(-c2nc3sccn3c2-c2ccnc(NCCNS(=O)(=O)c3ccc(C(F)(F)F)cc3)n2)c1 showed a growth of 80.5%. C=C1CCC2C(C)(CO)C(O)CCC2(C)C1C/C=C1/C(=O)OCC1O/C=C/c1ccccc1 (stereo not drawn) gave a growth of 72.7%. Molecule CCN(CC)CCC(CNc1ccnc2cc(Cl)ccc12)c1ccccc1 (stereo not drawn) has a growth of 56.2%. With COc1ccc(-c2ccc(-c3ccc(C(=N)N)cn3)s2)cc1OC the growth was 109%. Cn1cnc2c(N3CCN(C(=O)OCc4ccc5c(Cl)cc(Cl)c(O)c5n4)CC3)nc(Cl)nc21 showed a growth of 81%. For C=C1CCC2C(C)(CO)C(O)CCC2(C)C1C/C=C1/C(=O)OCC1Oc1ccccc1C (stereo not drawn), the growth was 87.5%. Work on COc1ccc(S(=O)(=O)NCCCNc2nccc(-n3ccc4cccnc43)n2)cc1 yielded a growth of 106%. In the case of CCN(CC)CCC(CNc1ccnc2cc(Cl)ccc12)c1ccc(Cl)cc1 (stereo not drawn), the growth is reported as -75.7% (active). With N=C(N)c1ccc(-c2ccc(-c3ccc(-c4cccs4)s3)s2)cc1 the growth was 108%. For COc1ccc(Nc2nn3c(C)cc(C)nc3c2C(=O)Nc2ccc(C)cc2)c(OC)c1, the growth was 92.7%. Molecule CCCCCCN1CSC(=S)N(CCCCCC)C1 has a growth of 124%. Work on O=C(NS(=O)(=O)c1ccccc1)n1cc(-c2ccncc2)c(-c2ccc(Cl)c(O)c2)n1 yielded a growth of 64%.

These molecules were tested on EKVX NSCLC in the same assay as above. Settings: 10 µM unless noted.
For O=S(=O)(NCCCNc1nccc(-n2ccc3cccnc32)n1)c1cccc(C(F)(F)F)c1, the growth was 101%. With CC(C)(C)n1cc(-c2ccnc(NCCNS(=O)(=O)c3ccc(F)cc3)c2)c(-c2cccc(O)c2)n1 the growth was 63%. Molecule Cc1ccc(-c2cc3nc(C(Cl)Cl)nc(-c4ccccc4C)n3n2)cc1 has a growth of 71.1%. Molecule O=C(NNC(=O)N1c2ccccc2C=Cc2ccccc21)c1ccc2ccccc2c1 has a growth of 89%. In the case of CN(C[C@H]1Cc2c(cccc2N2CCN(Cc3ccccn3)CC2)CN1)[C@H]1CCCc2cccnc21, the growth is reported as 54.8%. Work on CCCCCCCCC(C)OC(=O)c1nn(C(C)=O)c2ccccc12 (stereo not drawn) yielded a growth of 92.2%. For OC(c1cc2cc(Br)ccc2c2cc(Br)ccc12)C1CCCCN1 (stereo not drawn), the growth was -70.7% (active). Work on O=C(NS(=O)(=O)c1ccc2ccccc2c1)n1cc(-c2ccncc2)c(-c2ccc(Cl)c(O)c2)n1 yielded a growth of 65.5%. Cc1cc(N)n(S(=O)(=O)c2oc(-c3ccccc3)nc2C#N)n1 gave a growth of 84.7%. O=[N+]([O-])c1ccc(C(c2ccccc2)c2ccccc2)cc1 showed a growth of 94.8%. CN(C)c1oc(C2OC2c2ccccc2)nc1C#N (stereo not drawn) showed a growth of 102%. For Cc1ccc(S(=O)(=O)NC(=O)n2cc(-c3ccncc3)c(-c3ccc(Cl)c(O)c3)n2)cc1, the growth was 110%. For CN(CCCCN(C[C@H]1Cc2ncccc2CN1)[C@H]1CCCc2cccnc21)C1CCC(F)(F)CC1, the growth was 87.4%. Cc1cc(C2(c3cc(C)c(O)cc3C)OS(=O)(=O)c3ccccc32)c(C)cc1O was tested, and the growth was 105%. CC1CN(c2oc(-c3ccccc3)nc2C#N)CC(C)O1 (stereo not drawn) showed a growth of 92.6%. Molecule NC(=O)CCCN1C/C(=C\c2ccccc2)C(=O)c2ccccc21 has a growth of 106%. Cc1ccc(S(=O)(=O)NCCCNc2cc(-c3cn(C(C)(C)C)nc3-c3cccc(O)c3)ccn2)cc1 showed a growth of 61%. Work on Cc1nc2ncccc2nc1Nc1ccc(S(=O)(=O)Nc2ccccn2)cc1 yielded a growth of 98%. COc1ccc(NC(=O)c2c(Nc3ccc(OC)cc3OC)n[nH]c2N)c(OC)c1 gave a growth of 89.1%. CCOC(=O)c1cn2c3c(cc(C)cc3c1=O)C(=O)/C(=C/c1ccccc1)C2 showed a growth of 101%. N=c1ccc2nc3ccc(N)cc3sc-2c1 was tested, and the growth was 47.9%. CC12CCC3C4(C)COC(c5ccccc5Cl)OC4CCC3(C)C1CC(C1=CCOC1=O)O2 (stereo not drawn) showed a growth of 63.7%. C=C1CCC2C(C)(CO)C(O)CCC2(C)C1CC(NCc1ccccc1)C1=CCOC1=O (stereo not drawn) gave a growth of 100%. For c1cc(C2=N[C@@H]3c4ccccc4C[C@@H]3O2)nc(C2=N[C@@H]3c4ccccc4C[C@@H]3O2)c1, the growth was 89.4%. In the case of COC1=C(OC)C(=O)C(CCCCCCCCCC[P+](c2ccccc2)(c2ccccc2)c2ccccc2)=C(C)C1=O, the growth is reported as -6.16% (active). COc1ccc(-c2cc(-c3ccccc3)nc(SCCCC(=O)NO)n2)cc1OC was tested, and the growth was 8.24% (active). In the case of N=C(N)c1ccc(-c2cc(Cl)cc(Cl)c2)cn1, the growth is reported as 80.4%. In the case of Nc1cccc(-c2nc3sccn3c2-c2ccnc(NCCNS(=O)(=O)c3ccc(C(F)(F)F)cc3)n2)c1, the growth is reported as 67.2%. In the case of C=C1CCC2C(C)(CO)C(O)CCC2(C)C1C/C=C1/C(=O)OCC1O/C=C/c1ccccc1 (stereo not drawn), the growth is reported as 103%. In the case of CCN(CC)CCC(CNc1ccnc2cc(Cl)ccc12)c1ccccc1 (stereo not drawn), the growth is reported as 90%. In the case of COc1ccc(-c2ccc(-c3ccc(C(=N)N)cn3)s2)cc1OC, the growth is reported as 89.1%. With Cn1cnc2c(N3CCN(C(=O)OCc4ccc5c(Cl)cc(Cl)c(O)c5n4)CC3)nc(Cl)nc21 the growth was 66.9%. C=C1CCC2C(C)(CO)C(O)CCC2(C)C1C/C=C1/C(=O)OCC1Oc1ccccc1C (stereo not drawn) was tested, and the growth was 101%. COc1ccc(S(=O)(=O)NCCCNc2nccc(-n3ccc4cccnc43)n2)cc1 gave a growth of 87.5%. CCN(CC)CCC(CNc1ccnc2cc(Cl)ccc12)c1ccc(Cl)cc1 (stereo not drawn) showed a growth of 67.4%. N=C(N)c1ccc(-c2ccc(-c3ccc(-c4cccs4)s3)s2)cc1 showed a growth of 90.1%. COc1ccc(Nc2nn3c(C)cc(C)nc3c2C(=O)Nc2ccc(C)cc2)c(OC)c1 showed a growth of 103%. In the case of CCCCCCN1CSC(=S)N(CCCCCC)C1, the growth is reported as 91.7%. O=C(NS(=O)(=O)c1ccccc1)n1cc(-c2ccncc2)c(-c2ccc(Cl)c(O)c2)n1 showed a growth of 104%.
